# Assay results published in PubChem BioAssay.
# Where “and” joins values, the source holds several entries; their conditions need not be identical. Equal values may be shown once. Calls of active or inactive are those of the source. Unless noted, no stated cut-off is given here; in the data, active means parasite load remaining mostly below about 12% (no sharp cut-off); inactive means mostly above about 10%. Numbered stars: 1 amine (or outer) side, 2 acyl side, 3 side chain; on linkers, the order of the positions; unused ones are H or OH. Bridge positions count the residues as written; N and C are the ends. Square brackets hold non-standard residues; d marks the D form. Peptide text beside a SMILES is read from it. I, II: the chains in the order shown. Actinocin(9to1) = Cc1c2oc3c(C)ccc(C(=O)[*:1])c3nc-2c(C(=O)[*:2])c(N)c1=O; NMeV = CN[CH](C(=O)O)C(C)C; Sar = CNCC(=O)O
# Columns and labels:
# [1] = P. berghei load reduction in hepatocytes – cell-based, HepG2, luciferase luminescence, HepG2 viability, primary screen (AID 624349);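 further: 100% = mean of DMSO negative control wells on the same plate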; conditions: P. berghei liver stage in HepG2, luciferase luminescence, concentration not given here; parasite load remaining: stronger effect = lower value; viability: measured here: HepG2 viability without parasites
# [2] = EMT-state selective cytotoxicity in co-culture – imaging, PC-3E GFP, TEM4-18 mCherry, primary screen (AID 1345086;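 active means compounds killing one labelled cell type while sparing the other, by normalised counts and ratio limits, not self-fluorescent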;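 on all read-outs here: cells exposed to compound for 72 h before imaging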;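 on red/green cell ratio (normalised): normalised mesenchymal count divided by normalised epithelial count so high means epithelial killing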); conditions: PC-3E GFP / TEM4-18 mCherry co-culture, imaging cell counts, at 1 µM; for red/green cell ratio (normalised): actives lie on both sides, counts scaled to control wells, 1 = unselective
# [3] = viability loss with induced miR-34 in A549 – imaging, A549 dox-inducible miR-34, nuclei and caspase counts, primary screen (AID 1347080;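 active means compounds whose cell count with miR-34 switched on is under 0.7 times the count with it off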); conditions: A549 miR-34 inducible, Hoechst nuclei count, 48 h
# [4] = MELAS cybrid and Rieske KO viability enhancers – cell-based, MELAS cybrids, Rieske KO mouse fibroblasts, CellTiter-Glo, primary screen (AID 1508586;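 active means mean z-score across replicates of 1.96 or higher in either the MELAS or the Rieske mutant cell line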;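 further: z relative to plate mean and SD of compound and empty wells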); conditions: low glucose
# [5] = galactose survival enhancers in mitochondrial complex I cybrids – cell-based, galactose medium, ATP luminescence, primary screen (AID 1645843;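 active means z-score of at least 1.8 in each of two replicates, scored against plate mean and spread of sample wells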;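 further: positive z means more ATP and so rescue of galactose-driven cybrid death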); conditions: complex I mutant cybrid cells, 72 h, stronger effect = higher value
# [6] = compounds altering HSF1 focus formation in cells – imaging, Selleck Cancer Library (AID 1347162; in the data active means plate-normalised HSF1 focus index below about 0.46); conditions: human cells, HSF1 nuclear foci imaging, at 10 µM; SSMD: measured here: HSF1 foci SSMD mean; cell count: measured here: cell number; plate-normalised HSF1 focus index: stronger effect = lower value
# [7] = measured here: epithelial PC-3E GFP cell survival
# [8] = measured here: mesenchymal TEM4-18 mCherry cell survival
# [9] = stronger effect = lower value, cell number ratio, induced over uninduced
# [10] = measured here: relative caspase fold change +Dox/-Dox
# [11] = measured here: total cells with miR-34 induction, stronger effect = lower value
# [12] = measured here: total cells without miR-34 induction
# [13] = MELAS cybrid survival, CellTiter-Glo 48 h, stronger effect = higher value
# [14] = Rieske KO mouse fibroblast survival, CellTiter-Glo 72 h
smiles,measurement,setting,value
CCCCCCCCCCCCCCCC(=O)O[C@@H]1[C@@H](O)[C@@H](O)C([C@H](NC(=O)[C@@H]2C[C@@H](CCC)CN2C)[C@H](C)Cl)O[C@@H]1SC (stereo partly drawn),parasite load remaining,[1],57.3% (inactive)
same,viability,[1],113%
same,red/green cell ratio (normalised),[2],0.93 (inactive)
same,normalised cell number,[2]; [7],1.03
same,normalised cell number,[2]; [8],0.95
same,fold change,[3]; [9],0.819 (inactive)
same,fold change,[3]; [10],4.42
same,cell count,[3]; [11],10800
same,cell count,[3]; [12],13200
CO/N=C(/C(=O)N[C@@H]1C(=O)N2C(C(=O)O)=C(CSc3nc(=O)c(O)nn3C)CS[C@H]12)c1csc(N)n1,parasite load remaining,[1],147% (inactive) and 79.9% (inactive) and 62.4% (inactive)
same,viability,[1],82.1% and 106% and 101%
same,red/green cell ratio (normalised),[2],1.22 (inactive)
same,normalised cell number,[2]; [7],1.02
same,normalised cell number,[2]; [8],1.24
same,fold change,[3]; [9],0.888 (inactive)
same,fold change,[3]; [10],3.26
same,cell count,[3]; [11],11700
same,cell count,[3]; [12],13200
COc1cc([C@@H]2c3cc4c(cc3C(O[C@@H]3O[C@@H]5CO[C@@H](c6cccs6)OC5[C@H](O)[C@H]3O)C3COC(=O)[C@@H]32)OCO4)cc(OC)c1O (stereo partly drawn),parasite load remaining,[1],111% (inactive) and 83.3% (inactive)
same,viability,[1],75.6% and 112%
same,red/green cell ratio (normalised),[2],1.33 (inactive)
same,normalised cell number,[2]; [7],0.27
same,normalised cell number,[2]; [8],0.36
same,fold change,[3]; [9],0.795 (inactive)
same,fold change,[3]; [10],3.39
same,cell count,[3]; [11],3270
same,cell count,[3]; [12],4110
CN[C@@H]1[C@@H](O[C@H]2O[C@H](CO)[C@@H](N)[C@H](O)[C@H]2O)O[C@H]2C[C@@H](N)[C@H](O[C@H]3[C@H](O)[C@@H](O)[C@H](N)C[C@@H]3N)O[C@@H]2[C@@H]1O,parasite load remaining,[1],70.7% (inactive) and 61.8% (inactive)
same,viability,[1],108% and 98.4%
same,red/green cell ratio (normalised),[2],1.38 (inactive)
same,normalised cell number,[2]; [7],0.99
same,normalised cell number,[2]; [8],1.36
same,fold change,[3]; [9],0.903 (inactive)
same,fold change,[3]; [10],5.22
same,cell count,[3]; [11],12300
same,cell count,[3]; [12],13600
C=C(NC(=O)C(=C)NC(=O)c1csc(C2=NC3c4csc(n4)C4NC(=O)c5csc(n5)C(C(C)(O)C(C)O)NC(=O)C5CSC(=N5)C(=CC)NC(=O)C(C(C)O)NC(=O)c5csc(n5)C3(CC2)NC(=O)C(C)NC(=O)C(=C)NC(=O)C(C)NC(=O)C(C(C)CC)NC2C=Cc3c(C(C)O)cc(nc3C2O)C(=O)OC4C)n1)C(N)=O (stereo not drawn),parasite load remaining,[1],64.9% (inactive) and 23.2% (inactive)
same,viability,[1],75.8% and 108%
same,red/green cell ratio (normalised),[2],0.94 (inactive)
same,normalised cell number,[2]; [7],0.8
same,normalised cell number,[2]; [8],0.75
same,fold change,[3]; [9],0.829 (inactive)
same,fold change,[3]; [10],1.94
same,cell count,[3]; [11],9190
same,cell count,[3]; [12],11100
CN(Cc1cnc2nc(N)nc(N)c2n1)c1ccc(C(=O)NC(CCC(=O)O)C(=O)O)cc1 (stereo not drawn),red/green cell ratio (normalised),[2],0.89 (inactive)
same,normalised cell number,[2]; [7],1.15
same,normalised cell number,[2]; [8],1.02
same,z-score,[4]; [13],-0.53 (inactive) and 1.15 (inactive)
same,z-score,[4]; [14],0.183 and -0.283
same,z-score,[5],-1.2 (inactive)
CC(=O)O[C@@]12CO[C@@H]1C[C@H](O)[C@@]1(C)C(=O)[C@H](O)C3=C(C)[C@@H](OC(=O)[C@H](O)[C@@H](NC(=O)OC(C)(C)C)c4ccccc4)C[C@@](O)([C@@H](OC(=O)c4ccccc4)C12)C3(C)C (stereo partly drawn),red/green cell ratio (normalised),[2],1.12 (inactive)
same,normalised cell number,[2]; [7],0.16
same,normalised cell number,[2]; [8],0.18
same,SSMD,[6],1.92
same,cell count,[6],6830
same,plate-normalised HSF1 focus index,[6],1.1 (inactive)
C/C=C\C1=C(C(=O)O)N2C(=O)C(NC(=O)C(N)c3ccc(O)cc3)C2SC1 (stereo not drawn),parasite load remaining,[1],117% (inactive) and 53.4% (inactive)
same,viability,[1],69.3% and 102%
same,red/green cell ratio (normalised),[2],1.07 (inactive)
same,normalised cell number,[2]; [7],0.97
same,normalised cell number,[2]; [8],1.04
same,fold change,[3]; [9],0.891 (inactive)
same,fold change,[3]; [10],4.02
same,cell count,[3]; [11],11600
same,cell count,[3]; [12],13100
CC(=O)O[C@]1(C(C)=O)CCC2C3C=C(C)C4=CC(=O)CCC4(C)C3CCC21C (stereo partly drawn),parasite load remaining,[1],94.3% (inactive) and 19.1% (inactive)
same,viability,[1],74.8% and 83.8%
same,red/green cell ratio (normalised),[2],0.94 (inactive)
same,normalised cell number,[2]; [7],1.18
same,normalised cell number,[2]; [8],1.11
same,fold change,[3]; [9],0.897 (inactive)
same,fold change,[3]; [10],2.81
same,cell count,[3]; [11],9250
same,cell count,[3]; [12],10300
CC(C)(Oc1ccc(C(=O)c2ccc(Cl)cc2)cc1)C(=O)O,red/green cell ratio (normalised),[2],1.11 (inactive)
same,normalised cell number,[2]; [7],1.09
same,normalised cell number,[2]; [8],1.21
CCCCCC(O)C1C(=O)OC(C)C(O)/C=C/C=C/C=C/C=C/C=C(\C)C(O)CC(O)CC(O)CC(O)CC(O)CC(O)CC1O (stereo not drawn),parasite load remaining,[1],18% (inactive)
same,viability,[1],94.9%
same,red/green cell ratio (normalised),[2],1.13 (inactive)
same,normalised cell number,[2]; [7],0.84
same,normalised cell number,[2]; [8],0.95
same,fold change,[3]; [9],0.935 (inactive)
same,fold change,[3]; [10],2.39
same,cell count,[3]; [11],11500
same,cell count,[3]; [12],12300
C[C@H](N[C@@H](CCc1ccccc1)C(=O)O)C(=O)N1CCC[C@H]1C(=O)O,red/green cell ratio (normalised),[2],0.88 (inactive)
same,normalised cell number,[2]; [7],1.17
same,normalised cell number,[2]; [8],1.03
same,z-score,[4]; [13],0.249 (inactive)
same,z-score,[4]; [14],-0.206
Cc1nc(N)cc(C[n+]2csc(CCO)c2C)n1,parasite load remaining,[1],58.2% (inactive)
same,viability,[1],97.3%
same,red/green cell ratio (normalised),[2],0.91 (inactive)
same,normalised cell number,[2]; [7],0.96
same,normalised cell number,[2]; [8],0.87
same,fold change,[3]; [9],0.946 (inactive)
same,fold change,[3]; [10],4.78
same,cell count,[3]; [11],12800
same,cell count,[3]; [12],13500
Cc1c2oc3c(C)ccc(C(=O)OC(C)C4NC(=O)C(C(C)C)N(C)C(=O)CN(C)C(=O)C5CCCN5C(=O)C(C(C)C)NC4=O)c3nc-2c(C(=O)OC(C)C2NC(=O)C(C(C)C)N(C)C(=O)CN(C)C(=O)C3CCCN3C(=O)C(C(C)C)NC2=O)c(N)c1=O (stereo not drawn) (I: cyclo([Sar][NMeV]TVP) / II: cyclo([Sar][NMeV]TVP); linker I:3-II:3 via Actinocin(9to1); configuration not given here),parasite load remaining,[1],-0.105% (inactive)
same,viability,[1],76.4%
same,red/green cell ratio (normalised),[2],1.97 (active)
same,normalised cell number,[2]; [7],0.25
same,normalised cell number,[2]; [8],0.49
same,fold change,[3]; [9],0.996 (inactive)
same,fold change,[3]; [10],1.67
same,cell count,[3]; [11],2910
same,cell count,[3]; [12],2920
COc1cc([C@@H]2c3cc4c(cc3C(OC3O[C@@H]5COC(C)O[C@H]5[C@H](O)[C@H]3O)C3COC(=O)[C@@H]32)OCO4)cc(OC)c1O (stereo partly drawn),parasite load remaining,[1],116% (inactive) and 63.3% (inactive)
same,viability,[1],71.1% and 87.6%
same,red/green cell ratio (normalised),[2],0.85 (inactive)
same,normalised cell number,[2]; [7],0.36
same,normalised cell number,[2]; [8],0.31
same,fold change,[3]; [9],0.832 (inactive)
same,fold change,[3]; [10],1.86
same,cell count,[3]; [11],3220
same,cell count,[3]; [12],3870
O=C1[C@H](CCC(O)c2ccc(F)cc2)[C@@H](c2ccc(O)cc2)N1c1ccc(F)cc1 (stereo partly drawn),parasite load remaining,[1],127% (inactive) and 58.1% (inactive)
same,viability,[1],82.3% and 90.7%
same,red/green cell ratio (normalised),[2],1.19 (inactive)
same,normalised cell number,[2]; [7],0.87
same,normalised cell number,[2]; [8],1.03
same,fold change,[3]; [9],0.905 (inactive)
same,fold change,[3]; [10],1.79
same,cell count,[3]; [11],11700
same,cell count,[3]; [12],12900
CC(=O)OCC(=O)[C@@]1(O)CCC2C3CCC4=CC(=O)CC[C@]4(C)[C@@]3(F)[C@@H](O)C[C@@]21C (stereo partly drawn),parasite load remaining,[1],127% (inactive) and 70.7% (inactive)
same,viability,[1],75.9% and 93.9%
same,red/green cell ratio (normalised),[2],1.57 (inactive)
same,normalised cell number,[2]; [7],0.85
same,normalised cell number,[2]; [8],1.34
same,fold change,[3]; [9],0.879 (inactive)
same,fold change,[3]; [10],1.47
same,cell count,[3]; [11],6890
same,cell count,[3]; [12],7830
CC(=O)OCC(=O)[C@@]1(OC(C)=O)[C@@H](C)CC2C3C[C@H](F)C4=CC(=O)C=C[C@]4(C)[C@@]3(F)[C@@H](O)C[C@@]21C (stereo partly drawn),parasite load remaining,[1],202% (inactive)
same,viability,[1],105%
same,red/green cell ratio (normalised),[2],1.18 (inactive)
same,normalised cell number,[2]; [7],1.13
same,normalised cell number,[2]; [8],1.34
same,fold change,[3]; [9],0.928 (inactive)
same,fold change,[3]; [10],4.21
same,cell count,[3]; [11],7220
same,cell count,[3]; [12],7780
Nc1ccc(C(=O)O)c(O)c1 (tested in a mixture with another compound),parasite load remaining,[1],155% (inactive)
same,viability,[1],85.3%
CC[C@@H](C(=O)[C@@H](C)[C@@H](O)[C@H](C)[C@@H]1O[C@@H]([C@@H](CC)C(=O)O)CC[C@@H]1C)[C@H]1OC2(C=C[C@@H](O)[C@]3(CC[C@@](C)([C@H]4CC[C@](O)(CC)[C@H](C)O4)O3)O2)[C@H](C)C[C@@H]1C (stereo partly drawn),parasite load remaining,[1],-5.04% (inactive)
same,viability,[1],82%
O=C1C(Cl)=C(NCCN2CCOCC2)C(=O)c2ncccc21,SSMD,[6],6.65
same,cell count,[6],6880
same,plate-normalised HSF1 focus index,[6],1.4 (inactive)
